Assay outcomes deposited in PubChem BioAssay by several laboratories.
Compounds with a hit are over-represented: about 13% of the library has one in this group of screens.
RAM inhibit: blocks the yeast RAM network | S. cerevisiae dse1pr::URA3 reporter, 5-FOA growth OD615, 2 d; analog-sensitive cbk1-as2 kinase mutant strain | inhibition, % at 50 µM | 190,000 tested, 1.8% active;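 active = inhibition above a set limit, 3 SD over mean compound inhibition, cut at about 8.4% in these data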;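 also: 0% = DMSO-only wells with no growth and 100% = 10 µM 1-NA-PP1 full growth; inhibition rescues growth on 5-FOA so higher OD means more RAM inhibition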
L major viab: Leishmania major promastigote growth inhibition; Leishmania major promastigotes, resazurin fluorescence viability; inhibition, % at 10 µM; 200,000 tested, 9% active; in the data active = inhibition above about 50%;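 also: promastigotes grown with compound for 44 hours at 28 °C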
CHOP inhibitor: blocks CHOP induction under ER stress | inhibition, % at 10 µM | 220,000 tested, 3.8% active | CHO-K1 CHOP-promoter luciferase, tunicamycin-induced, 15-18 h;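 active = compounds that reduced the stress-induced luciferase reporter signal by more than about 70% of percent inhibition, limit read from the data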;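 also: 0% = tunicamycin plus vehicle and 100% = wells without tunicamycin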
WT yeast gro inh: growth inhibition of WT yeast, mitochondrial fusion screen. 190,000 tested, 2.1% active. inhibition, % at 10 µM. AID 1362. mitochondrial fusion phenotypic screen, WT strain; in the data active = inhibition above about 58%; tested in S. cerevisiae
Starred values were filed as active, the others as inactive; / = no result given.

SMILES	RAM inhibit	L major viab	CHOP inhibitor	WT yeast gro inh
C=CCn1c(=O)c2ccc(C(=O)NCc3ccccc3)cc2n(Cc2ccc(Cl)cc2)c1=O	3	-2	86*	2
O=C(CN1C(=O)COc2ccc(S(=O)(=O)N3CCCC3)cc21)NC1CCCCCCC1	-1	3	9	6
CN(c1cccc(NC(=O)c2ccc(Cl)c(S(=O)(=O)Nc3ccccc3)c2)c1)S(C)(=O)=O	3	-2	-1	-3
CCc1ccc(N=CC23c4ccccc4C(c4ccccc42)C2C(=O)N(c4ccc(OC)cc4)C(=O)C23)cc1 (stereo not given)	4	89*	39	21
Cc1ccccc1NC(=S)N(CCCN1CCOCC1)Cc1cccnc1	0	5	13	1
O=C1CC(N2CCN(C(c3ccccc3)c3ccccc3)CC2)C(=O)N1Cc1ccc(N2CCCC2=O)cc1 (stereo not given)	2	98*	14	9
CC(=O)c1cccc(CN2CCCC(C(=O)c3ccc4c(c3)OCO4)C2)c1 (stereo not given)	1	100*	11	19
O=c1cc(NS(=O)(=O)c2ccccc2)nc(SCc2c(Cl)cccc2Cl)[nH]1	3	69*	80*	-1
Cc1ccc(S(=O)(=O)N(C)C)cc1NC(=O)CSc1ncc(C(F)(F)F)cc1Cl	4	61*	42	7
COc1ccc(C(=O)Nc2oc(-c3ccccc3)c(-c3ccccc3)c2C#N)cc1	5	86*	32	13
Cc1ccc(SCCNC(=O)/C=C/c2ccc(Cl)cc2)cc1	2	51*	60	11
COC(=O)c1c(C)[nH]c(C(=O)NCc2ccco2)c1C	0	-1	-8	2
CCn1c(C)nc2cc(C(=O)N/N=C/c3ccc(OC)c(O)c3)ccc21	2	63*	58	8
COc1ccc(Cl)cc1NC(=O)CSc1nnc(COc2ccccc2)n1C	2	3	80*	13
N#C/C(=C\c1ccccc1[N+](=O)[O-])C(=O)NCc1ccccc1	/	/	-17	/
COc1ccccc1C(=O)Oc1ccc2c(c1)O/C(=C\c1ccncc1)C2=O	1	12	52	-11
O=C(NCCCN1CCN(c2cccc(Cl)c2)CC1)C1(S(=O)(=O)c2ccc(Cl)cc2)CC1	1	100*	60	0
CCOC(=O)c1c(NC(=O)/C=C/C(=O)O)sc(C)c1-c1ccc(C(C)(C)C)cc1	3	100*	39	55
CSc1ccccc1C(=O)Nc1cc(C)ccc1C	0	5	17	4
CCOC(=O)C1=C(C)NC(SCC(=O)Nc2nc(C)cs2)=C(C#N)C1c1cccs1 (stereo not given)	5	36	75*	16
CC(=Nc1ccc(C)cc1)c1sc2ccccc2c1O	1	-3	-13	8
COc1ccc(OCCNc2cc(N3CCOCC3)ccc2[N+](=O)[O-])cc1	4	6	-21	5
COc1ccc2cc(C3CC(c4ccco4)=NN3S(C)(=O)=O)c(Cl)nc2c1 (stereo not given)	/	/	9	/
Cc1cc(C)cc(OCC(O)CN2CCN(Cc3ccc4c(c3)OCO4)CC2)c1 (stereo not given)	1	90*	11	12
CCCCN(C)S(=O)(=O)c1ccc(C(=O)N(CCN(C)C)c2nc3ccc(C)cc3s2)cc1	-2	7	42	3
SMILES	RAM inhibit	L major viab	CHOP inhibitor	WT yeast gro inh
O=C(O)CNS(=O)(=O)c1c(Cl)cccc1Cl	/	/	13	/
COC(=O)c1ccc2c(=O)n(Cc3ccco3)c(SCC(=O)Nc3cc(C)on3)nc2c1	0	4	91*	3
O=[N+]([O-])c1ccccc1OCCCNCc1ccccc1	1	98*	-8	4
O=C(NCCc1ccccn1)c1cc(-c2cccc3ccccc23)nc2ccccc12	3	11	25	-3
O=C(CCN1CCCCC1)Nc1ccc(Br)cc1	2	-5	25	-34
COc1cccc(OCCCCCN2CCOCC2)c1	1	99*	5	14
CN(C)c1cc[n+](CC(=O)Nc2c(Cl)cc(Cl)cc2Cl)cc1	0	-1	0	4
COc1ccc(CN2CCN(C3CCSCC3)CC2CCO)c(C)c1C (stereo not given)	1	88*	15	2
CC(C)C1N(S(=O)(=O)c2ccccc2)CCN1S(=O)(=O)c1ccccc1	3	34	76*	25
CCOC(=O)c1ccc(NC(=S)N(CCCN2CCN(CC)CC2)Cc2ccco2)cc1	0	20	16	0
c1ccc(C(c2nnnn2C2CCCC2)N2CCCCCC2)nc1 (stereo not given)	-1	0	21	-1
COc1ccc(Cl)c(Cn2c(NCC(C)O)nc3c2c(=O)n(C)c(=O)n3C)c1 (stereo not given)	1	2	-18	-17
O=C(CN1C(=O)COc2ccc(Cl)cc21)Nc1ccc2c(c1)OCCO2	2	-6	14	2
O=C1CC(c2ccccc2)CC2=C1CN(C1CCCCC1)CN2 (stereo not given)	1	82*	13	-4
COCCCn1c(C2CCCCC2)nc2oc3cc(OC)ccc3c(=O)c2c1=O	1	13	-1	-4
O=S(=O)(/C=C/c1ccccc1)N1CCN(Cc2ccccc2)CC1	0	78*	-5	47
COCCOC(=O)C1=C(C)NC(=O)N(C(C)=O)C1c1ccc(Cl)cc1 (stereo not given)	3	88*	40	-11
COc1ccc(C(=O)CC(Nc2ccc([N+](=O)[O-])cc2)c2ccc(OC)cc2)cc1 (stereo not given)	4	82*	35	6
COc1ccc(NC(=O)c2ccc(S(=O)(=O)N(C)C)cc2)cc1	1	1	1	-2
CC(C)[C@H](NC(=O)c1ccco1)C(=O)OCC(=O)Nc1ccccc1OC(F)F	0	-3	-20	-36
Fc1ccc(CNc2nc(-c3ccco3)cc(C(F)(F)F)n2)cc1	6	0	11	7
Cn1ncc(Br)c1N1C(=O)CCC1=O	/	/	3	/
C=CCOc1ccc(CNCCc2ccc(S(N)(=O)=O)cc2)cc1	0	27	24	12
Brc1ccc(C2=CC(c3cccs3)n3ncnc3N2)cc1 (stereo not given)	2	7	24	68*
CC(C)CC(=O)Nc1nnc(SCC(=O)NCc2ccc3c(c2)OCO3)s1	5	-11	8	4
SMILES	RAM inhibit	L major viab	CHOP inhibitor	WT yeast gro inh
Oc1ccc(/C=N/Nc2cc(N3CCOCC3)nc(N3CCOCC3)n2)cc1	/	-10	/	/
CC1(C)C2CCC1(C)C(OCC[N+](C)(C)CC(=O)OC1CCCCC1)C2 (stereo not given)	1	100*	15	26
COc1ccc(CNC(=O)c2cccnc2SC)cc1OC	2	0	23	12
N#C/C(=C/c1cccs1)c1nc2ccccc2[nH]1	7	85*	12	2
CCOc1ccc(S(=O)(=O)N(C)c2ccc(OCC(=O)NCc3ccco3)cc2)cc1	9.8*	3	-14	7
Cc1c(/C(O)=C2\C(=O)C(=O)N(CCN(C)C)C2c2ccccc2)cnn1-c1ccccc1 (stereo not given)	/	/	7	/
CCCn1c(NC(=O)C2CCN(S(=O)(=O)c3cccs3)CC2)nc2ccccc21	0	97*	/	36
